# In the supplement of paper PMC9794691:
# Assays:
# H1975 [1] = test: area under confluence curve of compound monotherapy; compare to DMSO control AUC of the same experiment (AUC (confluence x time, arbitrary))
# Method in brief: (§1)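 EGFR-mutant adenocarcinoma lines (RPMI 1640, 10% FBS, 37 °C, 5% CO2) were seeded at 20,000–30,000 cells/well in 48-well plates and next day given test compound alone at one dose (highest with <50% parental inhibition, or 1 uM), refreshed after PBS washes every 3–4 days, then drug-free from DTP stage (10–21 days). IncuCyte confluence was tracked until EGFR-inhibitor-only wells regrew. Area under the confluence curve came from Prism (median of triplicates where run), beside same-experiment vehicle AUC.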
# HCC2279 [2] = test: as above
# Method in brief: as §1
# HCC2935 [3] = test: as above
# Method in brief: as §1
# HCC4006 [4] = test: as above
# Method in brief: as §1
# HCC827 [5] = test: as above
# Method in brief: as §1
# II-18 [6] = test: as above
# Method in brief: as §1
# H1975 [7] = test: area under confluence curve of osimertinib + compound combination regimen (DTP regrowth); compare to osimertinib-only DTP control AUC of the same experiment (AUC (confluence x time, arbitrary))
# Method in brief: (§2)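 The area under the IncuCyte confluence–time curve, calculated in Prism and taken as the median of triplicates where available, is the value reported. It was measured in EGFR-mutant NSCLC lines that received the EGFR inhibitor either alone, followed by a test compound, or together with a fixed-dose test compound until the persister stage (10–21 days) and then drug-free medium. Medium was refreshed every 3–4 days until the inhibitor-only wells were confluent again.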
# HCC2279 [8] = test: as above
# Method in brief: as §2
# HCC2935 [9] = test: as above
# Method in brief: as §2
# HCC4006 [10] = test: as above
# Method in brief: as §2
# HCC827 [11] = test: as above
# Method in brief: as §2
# II-18 [12] = test: as above
# Method in brief: as §2
smiles,measurement,setting,value
CN(C)CCCOc1ccc(-c2ccc3ncc4c(c3c2)n(C2CCOCC2)c(=O)n4C)cn1,area under confluence curve,"H1975 [1]; 300 nM, DMSO control AUC in same experiment: 26223",22300
same,area under confluence curve,"HCC2279 [2]; 300 nM, DMSO control AUC in same experiment: 14404",14100
same,area under confluence curve,"HCC2935 [3]; 300 nM, DMSO control AUC in same experiment: 19215",21000
same,area under confluence curve,"HCC4006 [4]; 300 nM, DMSO control AUC in same experiment: 18415",20100
same,area under confluence curve,"HCC827 [5]; 300 nM, DMSO control AUC in same experiment: 21320",20700
same,area under confluence curve,"II-18 [6]; 300 nM, DMSO control AUC in same experiment: 11834",12300
CCn1nc(C2CCN(C(=O)CCO)CC2)nc1-c1cnc(N)c(-c2nnc(C(C)(C)C)o2)n1,area under confluence curve,"H1975 [1]; 1000 nM, DMSO control AUC in same experiment: 20657",18200
same,area under confluence curve,"HCC2279 [2]; 1000 nM, DMSO control AUC in same experiment: 9426",11400
same,area under confluence curve,"HCC2935 [3]; 1000 nM, DMSO control AUC in same experiment: 13875",11700
same,area under confluence curve,"HCC4006 [4]; 1000 nM, DMSO control AUC in same experiment: 16638",17000
same,area under confluence curve,"HCC827 [5]; 1000 nM, DMSO control AUC in same experiment: 27404",27500
same,area under confluence curve,"II-18 [6]; 1000 nM, DMSO control AUC in same experiment: 18482",14200
NC1(C(=O)N[C@@H](CCO)c2ccc(Cl)cc2)CCN(c2nc[nH]c3nccc2-3)CC1 [Capivasertib] + C=CC(=O)Nc1cc(Nc2nccc(-c3cn(C)c4ccccc34)n2)c(OC)cc1N(C)CCN(C)C [osimertinib],area under confluence curve,"H1975 [7]; test compound dose 300 nM, dosing schedule: sequential, osimertinib-only DTP control AUC in same experiment: 9919, DMSO control AUC in same experiment: 26010",1840
same,area under confluence curve,"H1975 [7]; test compound dose 300 nM, dosing schedule: upfront, osimertinib-only DTP control AUC in same experiment: 15327, DMSO control AUC in same experiment: 26010",3990
same,area under confluence curve,"HCC2279 [8]; test compound dose 300 nM, dosing schedule: sequential, osimertinib-only DTP control AUC in same experiment: 20224, DMSO control AUC in same experiment: 29252",13700
same,area under confluence curve,"HCC2279 [8]; test compound dose 300 nM, dosing schedule: upfront, osimertinib-only DTP control AUC in same experiment: 43517, DMSO control AUC in same experiment: 29252",38900
same,area under confluence curve,"HCC2935 [9]; test compound dose 300 nM, dosing schedule: sequential, osimertinib-only DTP control AUC in same experiment: 9121, DMSO control AUC in same experiment: 11459",5940
same,area under confluence curve,"HCC2935 [9]; test compound dose 300 nM, dosing schedule: upfront, osimertinib-only DTP control AUC in same experiment: 12748, DMSO control AUC in same experiment: 11459",10300
same,area under confluence curve,"HCC4006 [10]; test compound dose 300 nM, dosing schedule: sequential, osimertinib-only DTP control AUC in same experiment: 22375, DMSO control AUC in same experiment: 16794",17000
same,area under confluence curve,"HCC4006 [10]; test compound dose 300 nM, dosing schedule: upfront, osimertinib-only DTP control AUC in same experiment: 24440, DMSO control AUC in same experiment: 16794",12500
same,area under confluence curve,"HCC827 [11]; test compound dose 300 nM, dosing schedule: sequential, osimertinib-only DTP control AUC in same experiment: 8266, DMSO control AUC in same experiment: 27404",5490
same,area under confluence curve,"HCC827 [11]; test compound dose 300 nM, dosing schedule: upfront, osimertinib-only DTP control AUC in same experiment: 13929, DMSO control AUC in same experiment: 27404",9340
same,area under confluence curve,"II-18 [12]; test compound dose 300 nM, dosing schedule: sequential, osimertinib-only DTP control AUC in same experiment: 3520, DMSO control AUC in same experiment: 13556",3590
same,area under confluence curve,"II-18 [12]; test compound dose 300 nM, dosing schedule: upfront, osimertinib-only DTP control AUC in same experiment: 6532, DMSO control AUC in same experiment: 13556",2040
O=C(NC[C@H](O)CN1CCc2ccccc2C1)c1ccnc(NC2CCC2)c1 + C=CC(=O)Nc1cc(Nc2nccc(-c3cn(C)c4ccccc34)n2)c(OC)cc1N(C)CCN(C)C [osimertinib],area under confluence curve,"H1975 [7]; test compound dose 300 nM, dosing schedule: sequential, osimertinib-only DTP control AUC in same experiment: 15943, DMSO control AUC in same experiment: 20657",14900
same,area under confluence curve,"H1975 [7]; test compound dose 300 nM, dosing schedule: upfront, osimertinib-only DTP control AUC in same experiment: 27804, DMSO control AUC in same experiment: 20657",25700
same,area under confluence curve,"HCC2279 [8]; test compound dose 300 nM, dosing schedule: sequential, osimertinib-only DTP control AUC in same experiment: 15997, DMSO control AUC in same experiment: 40085",8560
same,area under confluence curve,"HCC2279 [8]; test compound dose 300 nM, dosing schedule: upfront, osimertinib-only DTP control AUC in same experiment: 28057, DMSO control AUC in same experiment: 40085",8330
same,area under confluence curve,"HCC2935 [9]; test compound dose 300 nM, dosing schedule: sequential, osimertinib-only DTP control AUC in same experiment: 7139, DMSO control AUC in same experiment: 15413",8090
same,area under confluence curve,"HCC2935 [9]; test compound dose 300 nM, dosing schedule: upfront, osimertinib-only DTP control AUC in same experiment: 19044, DMSO control AUC in same experiment: 15413",16100
same,area under confluence curve,"HCC4006 [10]; test compound dose 300 nM, dosing schedule: sequential, osimertinib-only DTP control AUC in same experiment: 14882, DMSO control AUC in same experiment: 10921",9080
same,area under confluence curve,"HCC4006 [10]; test compound dose 300 nM, dosing schedule: upfront, osimertinib-only DTP control AUC in same experiment: 18913, DMSO control AUC in same experiment: 10921",6670
same,area under confluence curve,"HCC827 [11]; test compound dose 300 nM, dosing schedule: sequential, osimertinib-only DTP control AUC in same experiment: 5666, DMSO control AUC in same experiment: 43928",5240
same,area under confluence curve,"HCC827 [11]; test compound dose 300 nM, dosing schedule: upfront, osimertinib-only DTP control AUC in same experiment: 19044, DMSO control AUC in same experiment: 43928",24000
same,area under confluence curve,"II-18 [12]; test compound dose 300 nM, dosing schedule: sequential, osimertinib-only DTP control AUC in same experiment: 21122, DMSO control AUC in same experiment: 7080",18800
same,area under confluence curve,"II-18 [12]; test compound dose 300 nM, dosing schedule: upfront, osimertinib-only DTP control AUC in same experiment: 22894, DMSO control AUC in same experiment: 7080",6900
O=C(c1cc(Cc2n[nH]c(=O)c3ccccc23)ccc1F)N1CCN(C(=O)C2CC2)CC1 [Olaparib] + C=CC(=O)Nc1cc(Nc2nccc(-c3cn(C)c4ccccc34)n2)c(OC)cc1N(C)CCN(C)C [osimertinib],area under confluence curve,"H1975 [7]; test compound dose 1000 nM, dosing schedule: sequential, osimertinib-only DTP control AUC in same experiment: 22968, DMSO control AUC in same experiment: 15857",19500
same,area under confluence curve,"H1975 [7]; test compound dose 1000 nM, dosing schedule: upfront, osimertinib-only DTP control AUC in same experiment: 27164, DMSO control AUC in same experiment: 15857",21000
same,area under confluence curve,"HCC2279 [8]; test compound dose 1000 nM, dosing schedule: sequential, osimertinib-only DTP control AUC in same experiment: 26096, DMSO control AUC in same experiment: 14404",23100
same,area under confluence curve,"HCC2279 [8]; test compound dose 1000 nM, dosing schedule: upfront, osimertinib-only DTP control AUC in same experiment: 33120, DMSO control AUC in same experiment: 14404",29800
same,area under confluence curve,"HCC2935 [9]; test compound dose 1000 nM, dosing schedule: sequential, osimertinib-only DTP control AUC in same experiment: 22314, DMSO control AUC in same experiment: 19215",20700
same,area under confluence curve,"HCC2935 [9]; test compound dose 1000 nM, dosing schedule: upfront, osimertinib-only DTP control AUC in same experiment: 29846, DMSO control AUC in same experiment: 19215",26000
same,area under confluence curve,"HCC4006 [10]; test compound dose 1000 nM, dosing schedule: sequential, osimertinib-only DTP control AUC in same experiment: 12791, DMSO control AUC in same experiment: 18415",11700
same,area under confluence curve,"HCC4006 [10]; test compound dose 1000 nM, dosing schedule: upfront, osimertinib-only DTP control AUC in same experiment: 17269, DMSO control AUC in same experiment: 18415",18000
same,area under confluence curve,"HCC827 [11]; test compound dose 1000 nM, dosing schedule: sequential, osimertinib-only DTP control AUC in same experiment: 15330, DMSO control AUC in same experiment: 21320",12400
same,area under confluence curve,"HCC827 [11]; test compound dose 1000 nM, dosing schedule: upfront, osimertinib-only DTP control AUC in same experiment: 20798, DMSO control AUC in same experiment: 21320",23700
same,area under confluence curve,"II-18 [12]; test compound dose 1000 nM, dosing schedule: sequential, osimertinib-only DTP control AUC in same experiment: 8624, DMSO control AUC in same experiment: 11834",9480
same,area under confluence curve,"II-18 [12]; test compound dose 1000 nM, dosing schedule: upfront, osimertinib-only DTP control AUC in same experiment: 10856, DMSO control AUC in same experiment: 11834",9420
